Experimental data: PubChem BioAssay (NCI)
The panel holds about 79,000 compounds, 15% with a hit somewhere; the sample as a whole holds those more often. Activity calls are given as the source filed them. No stated cut-off is given here; in the data, active means growth inhibition above about 70%; inactive means the rest.

Assay: NCI Yeast Anticancer Drug Screen. Data for the wt2 strain (AID 169);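 further: 0% = growth of vehicle-treated yeast cultures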
Conditions: S. cerevisiae wt2 strain growth inhibition, hits give high values
Procedure: Growth inhibition of yeast strains with defined genetic alterations is measured as a screen for potential anti-cancer activity. Selected strains with alterations in DNA damage repair or cell cycle control were exposed to compounds and growth inhibition was measured relative to vehicle treated controls. The strain used in this assay is wt2

Measured: growth inhibition

CC(C)(O)c1ccccc1C(c1ccccc1)c1ccccc1
inactive: at 1.2 µM -9% | at 3.7 µM -10% | at 11.0 µM -12% | at 33.0 µM -10% | at 100.0 µM -17%

O/N=C/C1c2ccccc2-c2ccccc21
inactive: at 1.2 µM -1% | at 3.7 µM -2% | at 11.0 µM -3% | at 33.0 µM 22%
active: at 100.0 µM 70%

CC1OC(OC2CCCc3c(O)c4c(c(O)c32)C(=O)c2ccccc2C4=O)CC(N)C1O (stereo not given)
inactive: at 1.2 µM 4% | at 3.7 µM 9% | at 11.0 µM 61%
active: at 33.0 µM 97% | at 100.0 µM 99%

COC(=O)c1ccc2c(c1)Cc1ccccc1-2
inactive: at 1.2 µM -3% | at 3.7 µM -2% | at 11.0 µM -4% | at 33.0 µM 3% | at 100.0 µM 28%

O=C1C=CC(=O)N1c1ccc(I)cc1
active: at 11.0 µM 81% | at 33.0 µM 100% | at 100.0 µM 99%
inactive: at 1.2 µM -2% | at 3.7 µM 16%

COc1ccc(N2C(=O)CC(Cl)C2=O)cc1 (stereo not given)
active: at 33.0 µM 99% | at 100.0 µM 100%
inactive: at 1.2 µM -4% | at 3.7 µM -1% | at 11.0 µM 37%

COC(=O)c1oc([N+](=O)[O-])c(Cl)c1Cl
inactive: at 1.2 µM 64% | at 3.7 µM 51%
active: at 11.0 µM 74% | at 33.0 µM 99% | at 100.0 µM 99%

Cc1nc2c(ncn2CCO)c(=O)[nH]1
inactive: at 1.2 µM -15% | at 3.7 µM -30% | at 11.0 µM -31% | at 33.0 µM -37% | at 100.0 µM -38%
